Molecules are shown by their SMILES. Results filed as inconclusive are left out. A call without a number means that no potency is given here. Active and inactive are the calls of the source. Calls come from the whole dose curve; as a rule, active = well fitted cell-killing curve with a large enough effect; inconclusive = small, poorly fitted or top-dose-only effect; inactive = flat fitted curve, though single readings scatter.

This note sets out measurements from PubChem BioAssay (NCATS).
Potency is the fitted concentration of half-maximal effect.

The assay can be described thus: Quantitative highthroughput screen to assess conditional lethalithy of P12 Ichikawa cells grown in Human Plasma-Like Medium with dialyzed fetal bovine serum (HPLM+ds) (AID 1963879). Note: nearly all actives have a fitted effect of over 35% in size. Particulars: ATP luminescence, 48 h; Potency: viability; series mostly up to 45.8 µM. An excerpt:
Assay Provider: Jason Cantor Ph.D.
Department of Biochemistry
University of Wisconsin-Madison, Madison, WI, USA
Chemical screening studies have identified drug sensitivities across hundreds of cancer cell lines but most putative therapeutics fail to translate. Discovery and development of drug candidates in models that more accurately reflect nutrient levels in human blood is a major challenge. Here we performed high-throughput screens in conventional versus Human Plasma-Like Medium (HPLM) to identify compounds that were "missed" when screening using the artificial culture condition. Sets of conditional anticancer compounds spanned phases of clinical development and included non-oncology drugs were assessed. […] We also traced conditional phenotypes for several chemotherapeutics to availability of HPLM-specific metabolites and confirmed others for compounds whose reported targets are encoded by nonessential genes. Our findings establish generalizable strategies for exploiting conditional lethality in HPLM to reveal therapeutic candidates and mechanisms of action in cancer cells.
Described herein are the results of each viability screens against three cell lines: NOMO1 (an acute myeloid leukemia cell line); P12-Ichikawa (a T-cell acute lymphoblastic leukemia); and SEM (a B-cell ALL). Each assay was screened using 3 different cell culture media: homemade human plasma-Like medium with 10% dialyzed fetal bovine serum (HPLM+ds); RPMI1640 with 10% untreated FBS and 5mM glucose (RPMI+s); and RPMI1640 with 10% dialyzed fetal bovine serum and 5 mM glucose (RPMI+ds).
PROTOCOL TABLE (as described by Inglese J, Shamu CE and Guy RK. 2007)
SEQUENCE No. (e.g., 1, 2, 3, etc.); […] (e.g., Cells, Incubation, Reagent, etc.); VALUE and DESCRIPTION.
1; Cells; 5 uL; white, solid bottom 1536-well Greiner assay plate.
2; Compounds; 23 nL; Kalypsis pin tool (Wako USA) equipped with a 1536-well pin head to transfer to the assay plates.
3; Incubation; 48 hours; 37C incubation.
4; Reagent; 3 uL; CellTiter Glo (Promega).
5; Incubation; 5 min, room temperature
6; Detection; Luminescence, Viewlux PerkinElmer.
NOTES (numbers refer to Sequence numbers above)
1. Briefly, 5 ul of cell reagent was dispensed using a Multidrop Combi Dispenser. The NOMO1 and SEM cells were plated at 500 cells/well and the P12-Ichikawa line at 1000 cells/well.
2. After seeding the cells, 23 nL of MIPE 4.1 library compounds (in DMSO) were added to each plate using a Kalypsys 1536 Pintool dispenser. Bortezomib at final concentration of […] and DMSO were added to each plate as positive and negative controls respectively. For each screen, MIPE 4.1 compounds were added over an eleven-point concentration range […] in 3-fold dilutions.
3. Each plate was covered with a stainless steel gasketed lid to prevent evaporation and incubated for 48 hour at 37C, 95% relative humidity, and 5% CO2.
4-5. Three microliter CellTilter-GloTM luminescent substrate mix (Promega) reagent was added to the assay plate and incubated at room temperature for 5 min.
6. The luminescence signal was measured using a ViewLux (PerkinElmer) multiplate reader with a 2 second exposure time per plate. Data for each compound were normalized as percent viability such that measurements for DMSO and the empty well controls in each plate were defined as 100% and 0%, respectively.
For `CC(C)C(=O)Nc1ccc([N+](=O)[O-])c(C(F)(F)F)c1`, the Potency was 1.87 µM (active). Consider `CC(C)(C)COc1ccc(-n2cc(C(=O)O)cn2)cc1C#N`, for which the Potency entry is “inactive”.

With `C[C@@]12C(=O)OC(=O)[C@@]1(C)C1CCC2O1`, the Potency was 8.33 µM (active). Take `CON=C(C(=O)N[C@@H]1C(=O)N2C(C(=O)O)=C(CSC(=O)c3ccco3)CS[C@H]12)c1csc(N)n1`: the Potency result is “inactive”.

Consider `C=CCc1cc(OC)c(O)c(C(=O)NCCO)c1`, for which the Potency entry is “inactive”. With `COc1ccc2c(c1)CC[C@@H](CN(C)CC(=O)O)[C@H]2c1ccccc1`, the Potency was 2.64 µM (active).

Turning to `COC(=O)Nc1nc2ccc(C(=O)c3cccs3)cc2[nH]1`, the Potency is 0.0187 µM (active). In the case of `COc1ccc(COc2cc3oc(=O)c4cc(C(C)O)ccc4c3cc2OC)cc1` (stereo not given) it was “inactive”. To `Cc1cc(Nc2cc(N3CCN(C)CC3)nc(C=Cc3ccccc3)n2)n[nH]1` belongs 2.15 µM (active); to `COc1ccc(Cc2nccc3cc(OC)c(OC)cc23)cc1OC`, “inactive”. Consider `C[C@H]1[C@@H](OC(=O)CCC(=O)O)O[C@@H]2O[C@@]3(C)CC[C@@H]4[C@H](C)CC[C@@H]1[C@@]24OO3`, for which the Potency is 11.8 µM (active).

Take `COc1cccc2nc(-c3cccs3)nc(NN3C(=O)C=C(C)C3=O)c12`: the Potency was 2.09 µM (active). To `CC[C@H](C=C[C@@H](C)[C@H]1CC[C@H]2[C@@H]3CC=C4C[C@@H](O)CC[C@]4(C)[C@@H]3CC[C@]12C)C(C)C` belongs “inactive”; to `Cn1cnc(=N)c2[nH]cnc21`, 7.43 µM (active); to `CC(O)(C#Cc1ccc2c(c1)N(c1nc(N)ncc1Cl)CC2)c1nccs1` (stereo not given), “inactive”. As to `O=S(=O)(NCCNCC=Cc1ccc(Br)cc1)c1cccc2cnccc12`, the Potency result was “inactive”. To `COc1cc2c(cc1OC)[C@@H]1Cc3ccc(OC)c(OC)c3CN1CC2` belongs “inactive”. On to `O=C(O)c1cccnc1Nc1cccc(C(F)(F)F)c1`, for which the Potency result is “inactive”. In the case of `COc1ccc2nc3cc(Cl)ccc3c(Nc3cc(CN4CCCC4)c(O)c(CN4CCCC4)c3)c2n1` it was “inactive”. In the case of `O=c1cc(-c2ccc(O)c(O)c2)oc2cc(O)cc(O)c12` it was “inactive”. To `O=C(Nc1ccc(OC(F)(F)F)cc1)c1sccc1NCc1ccnc2ccccc12` belongs 0.469 µM (active); to `O=C(Nc1cc(Cl)cc2c1[nH]c1cnccc12)c1cccnc1`, “inactive”; to `CC(C)[C@H](N)C(=O)OCCOCn1cnc2c(=O)[nH]c(N)nc21`, “inactive”. With `OC(Cn1cncn1)(Cn1cncn1)c1ccc(F)cc1F`, the Potency result is “inactive”. For `CC1(C)[C@H]2CC[C@]3(C)[C@@H](C(=O)C=C4[C@@H]5C[C@@](C)(C(=O)O)CC[C@]5(C)CC[C@]43C)[C@@]2(C)CC[C@@H]1O`, the Potency entry is “inactive”. In the case of `C[C@H](NC(=O)C(C#N)=Cc1cccc(Br)n1)c1ccccc1` it was 1.48 µM (active). On to `COc1cccc2c1C(=O)c1c(O)c3c(c(O)c1C2=O)C[C@@](O)(C(=O)CO)C[C@@H]3O[C@H]1C[C@H](N)[C@H](OC2CCCCO2)[C@H](C)O1` (stereo not given in full), for which the Potency entry was “inactive”. In the case of `NC(=O)c1noc([C@H](CCCC2CCCCC2)CC(=O)NO)n1` it was 23.5 µM (active); in that of `COc1ccc(CCN(C)CCCOc2ccc(S(=O)(=O)c3[nH]c4ccccc4c3C(C)C)cc2)cc1OC`, “inactive”. For `Cc1noc(NS(=O)(=O)c2ccc(N)cc2)c1C`, the Potency result was “inactive”. To `O=C(O)[C@H](CC(=O)N1C[C@@H]2CCCC[C@H]2C1)Cc1ccccc1` belongs “inactive”; to `O=c1cc(-c2ccccc2)oc2cc(O)cc(O)c12`, 26.4 µM (active).

As to `CCN(CC)C(=S)SSC(=S)N(CC)CC`, the Potency was 2.96 µM (active). To `CNC(=O)c1ccccc1Sc1ccc2c(C=Cc3ccccn3)n[nH]c2c1` belongs 7.43 µM (active); to `CCCCCCCCCCCCCCCC(=O)OC[C@@H](NC(=O)C(Cl)Cl)[C@H](O)c1ccc([N+](=O)[O-])cc1`, “inactive”. With `Cc1noc(-c2ccc(CSCCC(=O)O)cc2)c1NC(=O)OC(C)c1ccccc1Cl` (stereo not given), the Potency is 18.7 µM (active). On to `Clc1cccc(-c2nnnn2Cc2cccnc2)c1Cl`, for which the Potency is 7.43 µM (active).

In the case of `CC(C)(O)c1cc2nc(-c3cnc(N)nc3)nc(N3CCOCC3)c2s1`, the Potency is 0.935 µM (active).

On to `CC(=O)SC[C@@H](C)C(=O)N1CCC[C@H]1C(=O)N[C@@H](Cc1ccccc1)C(=O)O`, for which the Potency entry is “inactive”. In the case of `Cc1c(CN2CCN(S(C)(=O)=O)CC2)sc2c(N3CCOCC3)nc(-c3cnc(N)nc3)nc12` it was 0.418 µM (active).
